Screening results from PubChem.
Shown are actives, neighbours in structure and some others; about 3.8% of the full set was active somewhere.
Gli-Sufu antag: antagonists of Gli-Sufu signaling; Sufu-KO-LIGHT fibroblasts, Gli luciferase reporter luminescence; inhibition, % at 5 µM; 340,000 tested, 0.74% active;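 active means inhibition above about 55%, limit read from the data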
Mdm2-MdmX inh: disrupts the human Mdm2-MdmX interaction | SaOS-2 split-luciferase Mdm2/MdmX complementation, luminescence | inhibition, % at 8 µM | 330,000 tested, 3% active | AID 485346;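 active means inhibition of at least 50% at 8 µM in the primary screen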
Target sequence (O15151 whole entry, looked up): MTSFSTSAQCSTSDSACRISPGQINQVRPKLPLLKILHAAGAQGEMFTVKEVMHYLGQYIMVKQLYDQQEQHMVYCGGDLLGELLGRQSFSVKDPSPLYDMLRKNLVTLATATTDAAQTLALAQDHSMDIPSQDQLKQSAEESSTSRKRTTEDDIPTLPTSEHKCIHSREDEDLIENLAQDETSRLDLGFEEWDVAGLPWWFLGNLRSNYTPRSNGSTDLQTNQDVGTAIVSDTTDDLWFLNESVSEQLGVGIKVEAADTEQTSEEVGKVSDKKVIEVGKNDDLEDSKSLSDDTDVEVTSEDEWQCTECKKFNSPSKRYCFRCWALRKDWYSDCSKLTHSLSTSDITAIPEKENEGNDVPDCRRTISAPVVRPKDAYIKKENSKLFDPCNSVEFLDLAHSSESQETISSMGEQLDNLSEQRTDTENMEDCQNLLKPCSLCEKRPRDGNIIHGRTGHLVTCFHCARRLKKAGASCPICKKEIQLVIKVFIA
Target sequence (Q00987 whole entry, looked up): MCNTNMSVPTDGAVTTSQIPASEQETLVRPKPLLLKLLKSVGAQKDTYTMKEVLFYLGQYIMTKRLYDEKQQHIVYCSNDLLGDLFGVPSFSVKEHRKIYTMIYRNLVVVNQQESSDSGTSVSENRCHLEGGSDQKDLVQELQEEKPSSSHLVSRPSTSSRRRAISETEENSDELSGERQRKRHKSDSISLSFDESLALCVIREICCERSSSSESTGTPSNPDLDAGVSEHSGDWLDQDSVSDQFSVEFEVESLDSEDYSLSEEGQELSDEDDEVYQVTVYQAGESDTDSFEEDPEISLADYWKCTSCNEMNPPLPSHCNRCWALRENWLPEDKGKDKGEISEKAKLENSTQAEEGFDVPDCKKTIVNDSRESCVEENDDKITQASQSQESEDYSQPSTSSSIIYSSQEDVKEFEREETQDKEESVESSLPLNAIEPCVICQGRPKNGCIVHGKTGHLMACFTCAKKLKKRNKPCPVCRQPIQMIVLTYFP
697 NFkB inh: lowers PMA/ionomycin-induced NF-kB signal in 697 B cells. AID 435022. inhibition, % at 4 µM. 697 B-cell NF-kB luciferase reporter, 16 h. 330,000 tested, 0.33% active; in the data active means inhibition above about 35%
Jurkat NFkB inh: lowers PMA/ionomycin-induced NF-kB signal in Jurkat cells. AID 435003. 330,000 tested, 0.53% active. PMA/ionomycin-induced NF-kB luciferase reporter, luminescence. inhibition, % at 4 µM; in the data active means inhibition above about 50%
Shn3 inh set2: inhibitors of Schnurri-3 3'UTR reporter in osteoblasts. Clone20 osteoblast Shn3 3'UTR firefly luciferase, 24 h. inhibition, % at 12.5 µM. 360,000 tested, 0.52% active;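 active means mean inhibition of at least 75% with every replicate also reaching 75%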
Mdm2-MdmX conf: human Mdm2/MdmX binding inhibition, confirmed; 10,000 tested, 55% active; shares compounds with Mdm2-MdmX inh; inhibition, % at 8 µM; luminescent assay; in the data active means inhibition above about 40%
FLuc counter: counter-screen for Mdm2/MdmX inhibitors: full-length luciferase; shares compounds with Mdm2-MdmX inh; SaOS-2 full-length luciferase counterscreen, luminescence; inhibition, % at 8 µM; 6,200 tested, 77% active; AID 504607;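 active means mean inhibition at 8 µM reaching about 37%, which flags the compound as non-specific, limit read from the data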;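 further: p53-null SaOS-2 cells with luciferase driven by a doxycycline-inducible promoter; compound on cells about two nights before reading with doxycycline added after day one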
A number is an active result; – = inactive; ? = inconclusive; · = no result shown.

SMILES	Gli-Sufu antag	Mdm2-MdmX inh	697 NFkB inh	Jurkat NFkB inh	Shn3 inh set2	Mdm2-MdmX conf	FLuc counter
O=C(Nc1ccccc1)c1nnsc1S(=O)c1ccc(Cl)cc1 (stereo not given)	–	–	–	–	–	·	·
CCc1ccc(-c2cc(C)no2)cc1S(=O)(=O)N1CCCN(Cc2ccc(F)cc2)C1	–	68	–	–	–	–	·
N#Cc1c2ccc(O)cc2n2ccccc12	–	76	–	–	–	73	–
COc1cccc(/C=N/NC(=O)CSCC(=O)Nc2ccccc2)c1O	–	52	–	–	?	49	51
COCC(C)n1c(SCC(=O)N2CCc3ccccc3C2)nc2ccccc2c1=O (stereo not given)	–	–	–	–	–	·	·
CCCCN(CC)CCCNC(=S)Nc1ccc2nc(N3CCN(C)CC3)cc(C)c2c1	–	56	–	–	–	–	·
COc1ccc(C2=Nn3c(nnc3-c3ccccc3)SC2)cc1OC	–	–	–	–	–	·	·
Cn1c2ccccc2c(=O)c2ccc(C#CC3(O)CCCCC3)cc21	–	83.1	–	–	–	74.5	146.4
COc1cc2cc(C(=O)Nc3ccc4c(c3)OCCO4)[nH]c2cc1OC	–	65	–	–	–	48	71
O=C(CCN1C(=O)/C(=C/c2ccccc2)SC1=S)N1CCCCCC1	–	95	–	–	–	77	52
CCCCC(=O)Nc1nnc(CCc2ccccc2)s1	–	–	–	–	–	·	·
C=CCn1c(=O)c2ccccc2n2c(SC(C)C(N)=O)nnc12 (stereo not given)	–	–	–	–	–	·	·
CCN(c1ccccc1)S(=O)(=O)c1ccc(NC(=O)c2nc(S(C)(=O)=O)ncc2Cl)cc1	–	99	–	–	98	96	51
COc1ccc(Nc2nc(N3CCCC3)nc(N3CCCC3)n2)c(OC)c1	–	–	–	–	–	·	·
O=C(Nc1ccc(N2CCOCC2)cc1)c1csc(COCCO)n1	·	·	·	·	–	·	·
N#C/C(C(=O)NCCc1ccccc1)=C1/N=C(NC(=O)c2cccs2)c2ccccc21	–	–	–	–	–	·	·
CC1=NOC(=O)/C1=C\c1ccc(-c2cccc(Cl)c2)o1	–	96	–	–	–	–	·
O=C(NNC(=S)NC1CCCCC1)c1sc2ccccc2c1Cl	–	–	–	–	–	·	·
CCn1cc([N+](=O)[O-])c(C(=O)N2N=C(c3ccc4ccccc4c3)CC2c2cc(Br)ccc2O)n1 (stereo not given)	–	99	–	–	–	41	39
O=C(COc1ccc(F)cc1Cl)Nc1nc(-c2ccccn2)cs1	·	74.3	–	–	–	69.6	–
COc1ccc2cc3c(N)c(C(=O)N4CCCC4)sc3nc2c1	–	–	–	–	·	·	·
O=S(=O)(c1ccc(Cl)cc1)N1CCN(CCc2ccncc2)CC1	–	–	–	–	–	·	·
CCN1C(=O)[C@H]2[C@@H](c3ccc(-c4ccc(Cl)c(Cl)c4)c(OC)c3)N[C@@](C)(C(=O)OC)[C@H]2C1=O	–	57.0	–	–	–	45.0	70.5
CCCCN(CC)CCCNC(=O)c1cc2c(=O)[nH]c3ccccc3c2s1	–	–	–	–	–	·	·
CC(C)(C)OC(=O)N1CCC2(CC1)Oc1ccc(Cl)cc1C(=O)C21CC(c2ccc(Cl)cc2)=NO1 (stereo not given)	–	·	·	·	–	·	·
SMILES	Gli-Sufu antag	Mdm2-MdmX inh	697 NFkB inh	Jurkat NFkB inh	Shn3 inh set2	Mdm2-MdmX conf	FLuc counter
COc1ccc(N/C=C/C(=O)c2cc(OC)c(OC)c(OC)c2)cc1	–	68	–	–	–	60	57
Cc1cccn2c(=O)c(/C=C(\C#N)C(=O)NCc3ccccc3)c(N3CCC(C(N)=O)CC3)nc12	–	63.7	–	–	–	–	·
O=C(Nc1cccc(S(=O)(=O)NCc2ccco2)c1)c1cc(-c2ccc(F)cc2)nc2ccccc12	–	69	–	–	–	–	76
O=C(Nc1ccc2c(c1)OCCO2)c1cccc(Cl)c1	–	–	–	–	–	·	·
COc1ccc(CN(CC(=O)NCc2ccccc2)C(=O)CCC(=O)Nc2ccccn2)cc1	–	–	–	–	–	·	·
CC1CCN(C(=O)c2nc[nH]c2C(=O)N2CCC(C)CC2)CC1	–	–	–	–	–	·	·
COCCCNC(=O)c1ccc(Cn2c(=O)c3ccccc3n(Cc3ccccc3C#N)c2=O)cc1	–	53	–	–	–	–	·
Cc1ccc(Cl)cc1N1CCN(C(=O)c2cn(C)c(=O)c3c2c2ccccc2n3C)CC1	–	69.1	–	–	–	63.2	42.2
C[C@@H](NC(=O)c1[nH]cnc1C(=O)Nc1ccc(Cl)cc1)c1ccccc1	–	60.4	–	–	–	45.0	61.6
Cc1csc(N=Cc2ccc([N+](=O)[O-])o2)n1	·	·	·	·	–	·	·
CCNc1nc(NCC)n2c(SCC(=O)Nc3cccc(Cl)c3)nnc2n1	–	–	–	–	–	·	·
CCCc1nnc(NC(=O)c2nc(S(=O)(=O)Cc3cccc(C)c3)ncc2Cl)s1	–	90.0	–	–	93.2	–	–
O=C1/C(=C\c2cccc(O)c2O)SC(=S)N1Cc1ccccc1	–	72	–	–	–	57	–
N=c1n(CCO)c2ccccc2n1Cc1ccc(Cl)cc1	–	–	–	–	–	·	·
CCOc1ccc(/C=N/Nc2ccc(Cl)nn2)c(O)c1	–	54	–	–	–	–	58
CCN1CCCC1CNC(=O)c1ccc2c(c1)NC(=O)/C(=C\c1ccc(C)cc1)S2 (stereo not given)	–	97	–	–	–	–	69
COC(=O)CCCCCCCCCC[N+]1(C)CCCCC1	–	–	–	–	–	·	·
Cc1cc(NC(=O)COC(=O)CNS(=O)(=O)c2c(F)cc(F)cc2Br)no1	–	–	–	–	–	·	·
CCN1C(=O)c2cccc3c(NC(=O)C(C)(C)C)ccc1c23	–	–	–	–	–	·	·
